Drawing on PubChem BioAssay (NCI), this text covers growth inhibition for 25 compounds.

This is part of a sample that, as a whole, favours compounds with a hit. Of some 79,000 tested, about 15% had one in any assay. Values without a mark were called inactive. The source made the active and inactive calls. Rule as the data show it: active = growth inhibition above about 70%; inactive = the rest.

The assay in a line: NCI Yeast Anticancer Drug Screen. Data for the mec2-1 strain (AID 157). The following applies: S. cerevisiae mec2-1 strain, at 50.0 µM, stronger effect = higher value. The method, boiled down:
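Growth inhibition is read against vehicle-treated controls after compound exposure of the mec2-1 yeast strain, which is defective in DNA damage repair or cell cycle control.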
Regarding `CC(=O)NC(Cc1cccc2ccccc12)C(=O)O` (stereo not given), the growth inhibition is -6.15%.

For the compound `c1ccc(N=C2CCCCCC2)cc1`, the growth inhibition was 14.2%.

As for `COc1cc2cc3c4cc(OC)c(OC)cc4cc[n+]3cc2cc1OC`, the growth inhibition was -54.5%.

As to `CCN(CC)c1ccc2cc(C(=O)Nc3nc(C45CC6CC(CC(C6)C4)C5)cs3)c(=O)oc2c1`, the growth inhibition is -25.9%.

`O=C(NCCCN1CCCCCC1)C(c1ccccc1)C1CCCCC1` (stereo not given): the growth inhibition is -16.4%.

With `CC1(C)N=C(N)N=C(N)N1c1ccc(C(F)(F)F)cc1`, the growth inhibition is 10.1%.

With `CC(Cc1ccccc1)NC(=O)CCCN1C(=O)c2ccccc2C1=O` (stereo not given), the growth inhibition was 1%.

Take `CCSc1nc(C)nc2c1cnn2-c1ccccc1`: the growth inhibition was -6.7%.

For `CC1(C)OC[C@@H](O)[C@H](Br)CO1`, the growth inhibition was -36%.

For the compound `COc1ccc2cc3n(cc-2c1=O)CCc1cc2c(cc1-3)OCO2`, the growth inhibition was -3.1%.

Take `N#CCCCN1CCOCC1`: the growth inhibition was -20.9%.

As for `CC(=O)C1(C)CCC2C3CCC4=CC(=O)CCC4=C3CCC21C` (stereo not given), the growth inhibition was 1.3%.

Regarding `CC(C)(C)/[N+]([O-])=C/C1(C2(/C=[N+](\[O-])C(C)(C)C)Cc3ccccc3C2=O)Cc2ccccc2C1=O` (stereo not given), the growth inhibition is 3.75%.

With `COC(=O)/C=C/C(=N/N(C)c1ccccc1)c1ccccc1`, the growth inhibition was -0.2%.

In the case of `NCCC(=O)NCCSSCCNC(=O)CCN`, the growth inhibition was 11%.

Regarding `O=C(NCCCNCCCCNCCCNC(=O)C(F)(F)F)C(F)(F)F`, the growth inhibition was -0.9%.

`O=C(CCC(=O)Nc1cc(Cl)ccc1Cl)CC(=O)c1ccc(Cl)cc1`: the growth inhibition was 24.9%.

As to `S=C1NC(/C=C/c2ccccc2)Nc2ccccc21` (stereo not given), the growth inhibition is 79.1% (active).

For the compound `O=C(Nc1cc(Br)c2cccc3c2c1CC3)c1ccccc1`, the growth inhibition was 10.9%.

As to `CN(C)CC(c1ccccc1)C(O)(c1ccccc1)c1ccccc1` (stereo not given), the growth inhibition was -2.75%.

For the compound `Clc1ccccc1CSc1cc(SCc2ccccc2Cl)nc(SCc2ccccc2Cl)n1`, the growth inhibition was -2.75%.

Regarding `CC(C)=CCC(C)C`, the growth inhibition was 3.85%.

Take `CCC(=O)NC1CCCCC1`: the growth inhibition is 3.5%.

As to `O=C(c1ccccc1)C(c1ccccc1)N(CCO)CCO` (stereo not given), the growth inhibition was -17.4%.

`O=c1[nH]c2ccccc2c(N=Cc2ccccc2)c1-c1ccccc1`: the growth inhibition is -20.6%.
